Source: PubChem
PrPC TRFRET: inhibitors of human cell surface prion protein PrPC. P04156. TR-FRET read-out. inhibition, % at 13.8 µM. 0.43% of 370,000 active. AID 720596; in the data active = inhibition above about 24%; note: 0% = median of the test wells and 100% = reference compound wells
Mtb FBA inh: Mtb fructose-bisphosphate aldolase inhibition; P9WQA3; purified M. tuberculosis FBA, fluorescence read-out; inhibition, % at 1 µM; 2.3% of 360,000 active; in the data active = inhibition above about 27%;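 note: 0% = vehicle and 100% = reference inhibitor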
Target sequence (P9WQA3 whole entry, looked up): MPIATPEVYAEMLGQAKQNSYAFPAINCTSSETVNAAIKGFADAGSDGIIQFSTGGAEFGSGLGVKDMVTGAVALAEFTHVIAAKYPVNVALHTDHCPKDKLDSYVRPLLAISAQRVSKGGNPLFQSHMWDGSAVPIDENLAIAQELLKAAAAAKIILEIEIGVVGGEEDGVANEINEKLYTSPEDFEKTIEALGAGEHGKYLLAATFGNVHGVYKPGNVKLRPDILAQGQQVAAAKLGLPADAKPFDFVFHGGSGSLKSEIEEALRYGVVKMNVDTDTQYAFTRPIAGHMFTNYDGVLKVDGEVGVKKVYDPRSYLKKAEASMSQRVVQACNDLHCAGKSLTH
PfHsp40 rescue: restores yeast growth despite PfHsp40 toxicity; S. cerevisiae expressing PfHsp40, growth rescue, ATP luminescence; growth rescue, % at 12.5 µM; 0.68% of 340,000 active; in the data active = growth rescue above about 28%, passing the limit was not always enough;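 note: yeast W303a lacking pdr1 and pdr3 grown in galactose medium; growth measured after three days at 30 °C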
GDH-TPI inh: GDH-TPI coupled enzyme inhibition counter-screen; GDH-TPI coupled enzyme counterscreen, NADH absorbance; inhibition, % at 4.8 µM; 1.2% of 360,000 active; AID 588335; in the data active = inhibition above about 30%;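 note: 0% = DMSO wells and 100% = wells lacking the enzyme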
PrP 5UTR inh: inhibition of PrP 5' UTR reporter expression | 0.35% of 340,000 active | cell-based PrP 5' UTR mRNA reporter, plate reader | inhibition, % (concentration not given with the values); in the data active = inhibition above about 52%; note: 0 = median of the neutral control wells
BJeLR viability: kills HRASV12-expressing BJeLR cells | inhibition, % (concentration not given with the values) | 0.17% of 300,000 active | BJeLR (HRASV12) viability, CellTiter-Glo ATP luminescence, 48 h; in the data active = inhibition above about 50%
An asterisk follows results filed as active; x = no result shown; + = active, no number; ! = not active in a repeat. Shown are actives, neighbours in structure and some others; about 4.5% of the full set was active somewhere.

SMILES	PrPC TRFRET	Mtb FBA inh	PfHsp40 rescue	GDH-TPI inh	PrP 5UTR inh	BJeLR viability
Nc1ccc(-c2nc3ccccc3s2)cn1	-2	+	3	23	-82	-13
Cc1ccc(-c2nc(C(=O)NCC3CCCO3)cc3c2[nH]c2ccccc23)cc1 (centres undefined)	17	13	1	-3	1	18
O=C(NCc1cccs1)c1cccn2c(=O)c3sccc3nc12	1	6	0	31*	-15	5
Cc1ccc(-c2c(C(=O)N/N=C/c3c[nH]c4ccccc34)nnn2-c2nonc2N)cc1	-4	4	2	47*	1	4
Cc1ccc(-n2c(C)cc(C=C3C(=O)N(C)C(=O)N(C)C3=O)c2C)cc1	1	112*	0	12	-13	x
COc1ccc(/C=N/NC(=O)c2ccc3nc[nH]c3c2)cc1	-11	1	x	13	x	-7
O=C(C(=O)N1CCN(c2ccccc2F)CC1)c1ccccc1	8	x	x	x	x	x
CN1CCN(CCNC(=O)Nc2ccc(Cl)cc2)CC1	-3	-4	0	-4	-10	-6
c1ccc(CN2CCN(c3ncnc4sccc34)CC2)cc1	16	x	x	x	x	x
O=C(Nc1ccc(F)cc1)Nc1c(-c2ccc(F)cc2)nc2ncccn12	-12	x	x	x	x	x
COC(=O)c1cc2c(ccc3ccccc32)oc1=O	5	+	3	20	-17	-12
CCOC(=O)c1cnc(-n2nc(C)cc2C)nc1NC	5	10	0	4	-39	6
Nc1nccnc1C(=O)OCC(=O)NNC(=O)c1ccccc1	0	160*	0	12	-17	-7
CC(C)Cc1nc(C(N)=O)c2[nH]c(=O)n(-c3ccc(F)cc3)c2n1	9	10	0	2	6	2
COC(=O)CSc1nnc(-c2cc(-c3ccccc3)n[nH]2)n1N	8	x	x	x	x	x
Cc1ccc(CNC(=O)Cn2cnc(S(=O)(=O)N3CCC(C)CC3)c2)o1	8	0	-1	-2	-7	0
Cc1ccc(C(=O)CN2/C(=C(\O)c3ccccc3)C(=O)c3ccccc3S2(=O)=O)c(C)c1	x	-3	35*	22	-21	-2
CCc1c(C)sc(NC(=O)c2cc(-c3ccc(OC)c(OC)c3)on2)c1C#N	2	-2	1	-1	-12	3
CCOC(=O)c1ccc(NS(=O)(=O)c2c(C)nc3sccn3c2=O)cc1	6	2	1	35*	-23	0
O=c1c2ccccc2nc(COc2ccccc2)n1/N=C/c1ccc(O)c(O)c1	3	4	1	34*	-6	11
CC[n+]1c(/C=C/N(C)c2ccccc2)oc2ccccc21	11	-1	-2	68*	-20	17
CN(C)/C=C1\N=C(c2cccs2)OC1=O	-3	-1	0	49*	-28	5
O=c1ccc2cc3ccoc3cc2o1	7	3	0	3	-26	-3
Cc1c(Cc2ccccc2)c(=O)oc2c(C)c(OCC(=O)NCC3CCC(C(=O)O)CC3)ccc12 (centres undefined)	4	27	0	9	-28	6
Cn1cc(C(=O)N/N=C/c2ccc3c(c2)OCO3)c2ccccc21	12	2	0	34*	-31	32
SMILES	PrPC TRFRET	Mtb FBA inh	PfHsp40 rescue	GDH-TPI inh	PrP 5UTR inh	BJeLR viability
COc1ccc(Nc2nnc(SCC(=O)c3cc4ccccc4o3)s2)cc1	2	3	1	37*	-44	8
COc1nc(N/N=C/c2cc3c(cc2Br)OCO3)nc(N2CCOCC2)n1	-7	1	0	33*	-4	-2
COc1cccc(C(=O)Nc2cc(-c3cn4cccnc4n3)ccc2C)c1	-8	+	2	16	-15	6
O=C(Nc1ccccc1C(F)(F)F)OCCN1C(=O)CCC12CCC(c1ccccc1)CC2 (centres undefined)	-2	x	x	x	x	x
CCOC(=O)CNC(=O)CSc1nnc(-c2ccc(C(C)(C)C)cc2)n1-c1ccc(Cl)cc1	6	x	x	x	x	x
CCCCCCSc1ccc(-c2nc3cc(C)ccn3c2NC2CCCCC2)cc1	3	7	1	6	-11	x
COc1ccc(/C=C/c2cc(C(=O)O)c3ccccc3n2)cc1	-39	3	-4	32*	71*	27
